Here are results for five compounds from PubChem BioAssay.

Assay [1] in a line: stimulators of nuclear beta-catenin in C2C12, primary screen, imaging, WNT3A-conditioned medium, mouse C2C12, NPC library (AID 1117326; in the data active = nuclear beta-catenin stimulation mostly above about 4.2%, no sharp cut-off; inactive = mostly below about 10%). The note with it: stronger effect = higher value.
Assay [2] in a line: stimulators of insulin release from INS-1E, primary screen, cell-based, 5 mM glucose, NPC library (AID 1117329;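 active = compound raises insulin release from rat beta cells at 5 mM glucose, no numeric limit stated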). The note with it: rat INS-1E insulin secretion, at 10 µM, stronger effect = higher value.
Assay [3] can be described thus: growth inhibition of GSK3B-pretreated HCT116 cells – cell-based, CellTiter-Glo, 0.2 to 20 µM (AID 1117336;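 active = compounds lowering colon cancer cell viability after pretreatment blocking the GSK3B kinase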). The note with it: HCT116 viability after GSK3B inhibitor, at 20 µM, stronger effect = higher value. (Cellular ATP, detected with luciferase, serves as a proxy for viable cell number.)
The nature of assay [4]: inhibition of endothelial tube formation, primary screen, imaging, VEGF stimulated, CD31 staining, tube area, NPC library (AID 1117340;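 active = compound that reduces growth-factor-driven endothelial tube area in a mixed cell culture, no cutoff stated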). The note with it: VEGF-stimulated ADSC/ECFC co-culture, at 10 µM, stronger effect = higher value.
Assay [5] can be described thus: glucagon-like peptide 1 release enhancers, primary assay, NCI-H716 cell line, NPC library (AID 1117341;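 active = compound raises GLP1 secretion from the human gut endocrine cells, with no numeric limit stated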). The note with it: NCI-H716 cells, at 10 µM, stronger effect = higher value.
Assay [6] can be described thus: HCT116 colon cancer cell growth inhibition, primary screen, CellTiter-Glo luminescence, NPC library (AID 1117342;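 active = compounds that lower survival of HCT116 colon cancer cells in the luminescence readout, no numeric limit stated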). The note with it: at 20 µM (top of the series).
Assay [7] in a line: CellTiter-Glo luminescent readout of SW480 viability loss, NPC library primary (AID 1117343;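 active = compounds that lower viability of the colon cancer cells in the luminescence readout, with no numeric limit stated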). The note with it: CellTiter-Glo luminescence; at 20 µM (top of the series) unless noted.
Assay [8] can be described thus: decreased DLD-1 cellular survival, CellTiter-Glo luminescent readout, NPC compound collection, primary HTS (AID 1117346;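 active = compounds that lower survival of DLD-1 colon cancer cells in the luminescence readout, no cutoff given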). The note with it: DLD-1 viability, CellTiter-Glo luminescence; at 20 µM (top of the series).
A short description of assay [9]: differential killing of epithelial or mesenchymal cells, primary screen, imaging, PC-3E GFP, TEM4-18 mCherry, co-culture (AID 1345086;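 active = compounds killing one labelled cell type while sparing the other, by normalised counts and ratio limits, not self-fluorescent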;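 for all read-outs here: cells exposed to compound for 72 h before imaging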;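 for red/green cell ratio (normalised): normalised mesenchymal count divided by normalised epithelial count so high means epithelial killing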). The note with it: imaging cell counts, at 1 µM; for red/green cell ratio (normalised): actives lie on both sides, counts scaled to control wells, 1 = unselective.
Assay [10] can be described thus: sensitizers of A549 cells to miR-34 induction, primary screen, imaging, A549 dox-inducible miR-34, nuclei and caspase counts (AID 1347080). The note with it: A549 miR-34 inducible, Hoechst nuclei count, 48 h.
Assay [11] in a line: survival rescue of mitochondrial mutant cells in low glucose, primary screen, MELAS cybrids, Rieske KO mouse fibroblasts, CellTiter-Glo (AID 1508586;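 active = mean z-score across replicates of 1.96 or higher in either the MELAS or the Rieske mutant cell line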;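 note: z relative to plate mean and SD of compound and empty wells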).
In assay [12] the target is NAD(+) hydrolase SARM1 (Homo sapiens) (UniProt Q6SZW1). The experiment in a line: SARM1 TIR NADase inhibitors, cell lysate, NAD-Glo luminescence (AID 1508614;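 active = compound whose remaining NAD level is above about 45 nM, limit read from the data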;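 note: higher remaining NAD means stronger inhibition of SARM1 NADase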). The note with it: SAM-TIR HEK293T lysate NADase, at 1 µM, stronger effect = higher value.
Sequence of NAD(+) hydrolase SARM1 (Homo sapiens) (Q6SZW1 whole entry, looked up): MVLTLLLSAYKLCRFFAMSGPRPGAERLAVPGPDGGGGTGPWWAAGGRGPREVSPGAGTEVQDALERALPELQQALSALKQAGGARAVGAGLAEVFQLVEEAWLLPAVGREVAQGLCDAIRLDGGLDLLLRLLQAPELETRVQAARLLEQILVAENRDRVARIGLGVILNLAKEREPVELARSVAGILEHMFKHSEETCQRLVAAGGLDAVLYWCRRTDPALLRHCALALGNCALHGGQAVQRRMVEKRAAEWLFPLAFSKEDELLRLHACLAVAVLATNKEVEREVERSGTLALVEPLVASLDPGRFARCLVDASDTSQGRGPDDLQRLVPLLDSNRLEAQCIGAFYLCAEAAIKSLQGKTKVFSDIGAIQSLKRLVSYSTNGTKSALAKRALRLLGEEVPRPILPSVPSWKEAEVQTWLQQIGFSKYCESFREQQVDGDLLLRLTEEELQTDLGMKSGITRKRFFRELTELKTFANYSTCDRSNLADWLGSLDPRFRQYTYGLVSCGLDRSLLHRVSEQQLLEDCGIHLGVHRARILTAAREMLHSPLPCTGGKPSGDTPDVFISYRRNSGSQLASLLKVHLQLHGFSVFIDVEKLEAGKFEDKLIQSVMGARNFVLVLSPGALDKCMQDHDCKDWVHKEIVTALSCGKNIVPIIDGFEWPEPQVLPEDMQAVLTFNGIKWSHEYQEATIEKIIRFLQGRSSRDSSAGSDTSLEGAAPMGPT
The nature of assay [13]: hESC survival regulators, cell-based (AID 493140; call rule not given here;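 note: cells exposed to compounds for four days before counting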). The note with it: human embryonic stem cell survival screen; stronger effect = higher value.
Assay [14] in a line: liver-stage malaria parasite growth inhibition, primary screen, cell-based, HepG2, luciferase luminescence, HepG2 viability (AID 624349; in the data active = parasite load remaining mostly below about 12%, no sharp cut-off; inactive = mostly above about 10%;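 note: 100% = mean of DMSO negative control wells on the same plate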). The note with it: P. berghei liver stage in HepG2, luciferase luminescence, concentration not given here; parasite load remaining: stronger effect = lower value; viability: measured here: HepG2 viability without parasites.
The mark [15] stands for this setting: measured here: epithelial PC-3E GFP cell survival.
[16] abbreviates: measured here: mesenchymal TEM4-18 mCherry cell survival.
Where [17] appears, read: stronger effect = lower value, cell number ratio, induced over uninduced.
Where [18] appears, read: measured here: relative caspase fold change +Dox/-Dox.
The mark [19] stands for this setting: measured here: total cells with miR-34 induction, stronger effect = lower value.
Setting [20] is: measured here: total cells without miR-34 induction.
[21] abbreviates: MELAS cybrid survival, CellTiter-Glo 48 h, stronger effect = higher value.
Setting [22] is: Rieske KO mouse fibroblast survival, CellTiter-Glo 72 h.

Values joined by “and” are separate entries in the source; they are usually repeats but may differ in a detail not shown here. Equal values may be shown once. A structure can be active in one record and inactive in another. Active and inactive are the calls of the source.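 Rule for the calls, unless noted: active = compounds whose cell count with miR-34 switched on is under 0.7 times the count with it off; inactive = the rest.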

Turning to `O=C(O)c1cc(-c2ccccc2)nc2ccccc12`, the nuclear beta-catenin stimulation in assay [1] (at 10 µM) was 2.1% (inactive); in [1] (stimulation, at 2 µM), 0.6%. Moreover, in [2], the insulin secretion stimulation was -1.6% (inactive). In addition, the viability decrease in assay [3] was 5.55% (inactive). For the same compound, the tube area decrease in assay [4] was 1.3% (inactive). Further, the GLP1 secretion stimulation in [5] is 4.2% (inactive). Moreover, the inhibition of viability in assay [6] is -8.1% (inactive). Besides, the viability decrease (inhibition) in assay [7] was 27.9% (inactive); in [8], 8.8% (inactive). Besides, in assay [9], the red/green cell ratio (normalised) is 0.87 (inactive). Besides, the normalised cell number in [9] (setting [15]) came out at 0.9; in assay [9] (setting [16]) it was 0.78. Moreover, the fold change in [10] (setting [17]) is 0.909 (inactive) and 0.965 (inactive); in assay [10] (setting [18]), 0.94 and 1.19. Moreover, the cell count in [10] (setting [19]) is 8690 and 8580; in [10] (setting [20]), 9560 and 8890. Besides, the z-score in assay [11] (setting [21]) is -0.261 (inactive); in assay [11] (setting [22]) it was -0.139. Also, in assay [12], the remaining NAD is 10 nM (inactive).

On to `CN1C(CCl)Nc2cc(Cl)c(S(N)(=O)=O)cc2S1(=O)=O` (stereo not given), for which the nuclear beta-catenin stimulation in [1] (at 10 µM) was -0.9% (inactive); in [1] (stimulation, at 2 µM), 1.3%. For the same compound, the insulin secretion stimulation in assay [2] was 2.3% (inactive). In assay [3], the viability decrease is 0.4% (inactive). Further, the tube area decrease in [4] was 3.9% (inactive). The GLP1 secretion stimulation in assay [5] is -2.1% (inactive). The inhibition of viability in assay [6] was -10.4% (inactive). In addition, the viability decrease (inhibition) in assay [7] was -2.9% (inactive); in [8] it was -20.7% (inactive). Further, in assay [9], the red/green cell ratio (normalised) is 0.93 (inactive). For the same compound, the values for the normalised cell number in [9] (setting [15]) and in [9] (setting [16]) were 1.23 and 1.15, respectively. The fold change in [10] (setting [17]) was 0.914 (inactive) and 0.898 (inactive); in [10] (setting [18]), 1.08 and 0.519. Further, the cell count was 8680 and 8370 in [10] (setting [19]); 9500 and 9310 in assay [10] (setting [20]). Moreover, the results for the z-score in assay [11] (setting [21]) and in assay [11] (setting [22]) were -0.258 (inactive) and -0.124, respectively. Further, the remaining NAD in assay [12] was 10 nM (inactive).

The term viability denotes a read-out of living cells in per cent, often relative to untreated cells. Consider `CN1C(=O)CC(c2ccccc2)C1=O` (stereo not given), for which the survival in assay [13] was 19.1 (inactive). In addition, the parasite load remaining in assay [14] was 94.6% (inactive). In assay [14], the viability came out at 73.1%. The nuclear beta-catenin stimulation in assay [1] (at 10 µM) is 0.4% (inactive); in [1] (stimulation, at 2 µM) it was 0.3%. In addition, the insulin secretion stimulation in assay [2] is -0.7% (inactive). Besides, the viability decrease in assay [3] is 4.95% (inactive). Further, the tube area decrease in assay [4] is -2.7% (inactive). Besides, in assay [5], the GLP1 secretion stimulation was -0.4% (inactive). For the same compound, in [6], the inhibition of viability was -5.7% (inactive). Moreover, the viability decrease (inhibition) is 54.4% (active) in [7] and 12.9% (inactive) in [8]. Moreover, the red/green cell ratio (normalised) in assay [9] is 0.99 (inactive). Also, the results for the normalised cell number in [9] (setting [15]) and in assay [9] (setting [16]) were 1.01 and 1, respectively. For the same compound, the fold change in assay [10] (setting [17]) was 0.941 (inactive) and 0.972 (inactive); in assay [10] (setting [18]), 1.17 and 0.864. Moreover, the cell count in [10] (setting [19]) was 9250 and 9510; in assay [10] (setting [20]), 9830 and 9780. Also, the results for the z-score in assay [11] (setting [21]) and in assay [11] (setting [22]) were 0.397 (inactive) and 0.0941, respectively. Further, the remaining NAD in assay [12] is 10 nM (inactive).

Turning to `OC1(c2ccc(Cl)c(C(F)(F)F)c2)CCN(CCCC(c2ccc(F)cc2)c2ccc(F)cc2)CC1`, the nuclear beta-catenin stimulation in [1] (at 10 µM) is -2.1% (inactive); in [1] (stimulation, at 2 µM), 27.1%. For the same compound, the insulin secretion stimulation in assay [2] was 0.05% (inactive). The viability decrease in assay [3] was 117% (active). Also, the tube area decrease in assay [4] is 112% (active). Also, in [5], the GLP1 secretion stimulation was 51.4% (active). Also, the inhibition of viability in [6] was 124% (active). Besides, the figures for the viability decrease (inhibition) in assay [7] and in [8] were 158% (active) and 101% (active), respectively. For the same compound, the red/green cell ratio (normalised) in assay [9] was 0.98 (inactive). Further, the figures for the normalised cell number in assay [9] (setting [15]) and in assay [9] (setting [16]) were 0.98 and 0.96, respectively. Besides, the fold change was 0.677 (active) and 0.99 (inactive) in assay [10] (setting [17]); 1.19 and 0.678 in assay [10] (setting [18]). Also, the cell count in assay [10] (setting [19]) is 3030 and 2930; in assay [10] (setting [20]), 4480 and 2970. Further, the z-score was -0.344 (inactive) in assay [11] (setting [21]) and -0.197 in [11] (setting [22]). For the same compound, the remaining NAD in [12] is 10 nM (inactive).

For the compound `CC(C(=O)O)c1ccc2c(c1)Cc1cccnc1O2` (stereo not given), in [14], the parasite load remaining is 27% (inactive). In [14], the viability was 105%. Also, the nuclear beta-catenin stimulation in assay [1] (at 10 µM) is 0.4% (inactive); in assay [1] (stimulation, at 2 µM), -0.1%. In addition, in assay [2], the insulin secretion stimulation was 4.3% (inactive). Besides, in assay [3], the viability decrease is -8.3% (inactive). Further, in assay [4], the tube area decrease was -14.8% (inactive). Moreover, the GLP1 secretion stimulation in assay [5] was -2.7% (inactive). For the same compound, the inhibition of viability in [6] was -12% (inactive). The viability decrease (inhibition) was 18.6% (inactive) in assay [7] and 9.3% (inactive) in [8]. Also, the red/green cell ratio (normalised) in assay [9] was 0.99 (inactive). In addition, the normalised cell number in [9] (setting [15]) was determined as 0.91; in assay [9] (setting [16]), 0.9. Further, the fold change in [10] (setting [17]) is 1 (inactive) and 0.866 (inactive); in assay [10] (setting [18]), 0.334 and 1.75. In addition, the cell count in [10] (setting [19]) was 3140 and 9560; in [10] (setting [20]), 3140 and 11000. Moreover, the z-score was -0.199 (inactive) and 0.41 (inactive) and -0.18 (inactive) in assay [11] (setting [21]); 0.0831 and 0.15 and -0.741 in [11] (setting [22]). In addition, in assay [12], the remaining NAD is 10 nM (inactive).
